PubChem BioAssay (NCI)
About 83,000 compounds went through this panel and 20% of them were active in at least one assay; those are over-represented in the sample as a whole.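 Assay: single dose, 48 h. Readout: percent growth (0 = no net growth; negative = cell death). Active: <10.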 The source made the active and inactive calls.

Key:
Test in all cases: NCI-60 one-dose screen, 48 h (100 = growth as untreated, 0 = no growth, -100 = all killed)
HCT-15 colon = settings: 10 µM unless noted
SNB-75 CNS = settings: 10 µM unless noted
SNB-19 CNS = settings: 10 µM unless noted
U251 CNS = settings: 10 µM unless noted
PC-3 prostate = settings: 10 µM unless noted
SK-MEL-5 melanoma = settings: 10 µM unless noted
UACC-62 melanoma = settings: 10 µM unless noted
LOX IMVI melanoma = settings: 10 µM unless noted
SK-MEL-28 melanoma = settings: 10 µM unless noted
SK-MEL-2 melanoma = settings: 10 µM unless noted
EKVX NSCLC = settings: 10 µM unless noted
SN12C renal = settings: 10 µM unless noted
UO-31 renal = settings: 10 µM unless noted
TK-10 renal = settings: 10 µM unless noted
A498 renal = settings: 10 µM unless noted
CCRF-CEM leukemia = settings: 10 µM unless noted
MOLT-4 leukemia = settings: 10 µM unless noted
ACHN renal = settings: 10 µM unless noted
CAKI-1 renal = settings: 10 µM
HT29 colon = settings: 10 µM unless noted

Measured: growth

N#CC(C#N)=C(C#N)c1c[nH]c2ccccc12
inactive: HCT-15 colon 73.3% | SNB-75 CNS 79.6% | SNB-19 CNS 92.9% | U251 CNS 86.3% | PC-3 prostate 73.1% | SK-MEL-5 melanoma 92.8% | UACC-62 melanoma 82.9% | LOX IMVI melanoma 82.3% | SK-MEL-28 melanoma 108% | SK-MEL-2 melanoma 90.9% | EKVX NSCLC 73% | SN12C renal 79% | UO-31 renal 63.9% | TK-10 renal 98.9% | A498 renal 101% | CCRF-CEM leukemia 65.5% | MOLT-4 leukemia 75.7%

COc1ccc(/C(Cl)=N/N=C(\Cl)c2cc(OC)c(OC)c(OC)c2)cc1OC(C)=O
inactive: HCT-15 colon 100% | SNB-75 CNS 78.7% | SNB-19 CNS 92.3% | U251 CNS 89.6% | PC-3 prostate 74.8% | SK-MEL-5 melanoma 94.8% | UACC-62 melanoma 93.9% | LOX IMVI melanoma 96.7% | SK-MEL-28 melanoma 110% | SK-MEL-2 melanoma 92.3% | EKVX NSCLC 111% | SN12C renal 96.1% | UO-31 renal 65.5% | TK-10 renal 81.1% | A498 renal 90.2% | CCRF-CEM leukemia 94.4% | MOLT-4 leukemia 82.4%

C=C1C(=O)O[C@H]2[C@H]1CC/C(COC(=O)c1cc(OC)c(OC)c(OC)c1)=C\CC[C@@]1(C)O[C@@H]21
inactive: SNB-75 CNS 45.9% | SNB-19 CNS 30.5% | PC-3 prostate 18.6% | A498 renal 59.8%
active: HCT-15 colon -42.8% | U251 CNS 9.17% | SK-MEL-5 melanoma -23.8% | UACC-62 melanoma -50.7% | LOX IMVI melanoma -94.9% | SK-MEL-28 melanoma -36.5% | SK-MEL-2 melanoma -39.4% | EKVX NSCLC -70.6% | SN12C renal -5.94% | UO-31 renal -99% | TK-10 renal -64.4% | ACHN renal -87.7% | CCRF-CEM leukemia -22% | MOLT-4 leukemia -14.8%

O=c1c2ccccc2sc2c(NCCCNCCO)nc3ccccc3c12
inactive: HCT-15 colon 13.7% | SNB-75 CNS 35.3% | SNB-19 CNS 63.7% | U251 CNS 21.3% | PC-3 prostate 22.1% | EKVX NSCLC 55.6% | SN12C renal 44.8% | UO-31 renal 28.9% | A498 renal 16.4%
active: SK-MEL-5 melanoma -64.7% | UACC-62 melanoma -17.8% | LOX IMVI melanoma -87.4% | SK-MEL-28 melanoma -18.1% | SK-MEL-2 melanoma -35.6% | ACHN renal -7.87% | CCRF-CEM leukemia -6.25% | MOLT-4 leukemia -20.4%

CCN1CCN(Cc2ccc(NC(=O)Nc3cccc(-n4ccc5c(NC(=O)c6ccccc6)nccc54)c3)cc2C(F)(F)F)CC1
inactive: HCT-15 colon 77% | SNB-75 CNS 80.2% | SNB-19 CNS 89.8% | U251 CNS 76.3% | PC-3 prostate 66.4% | SK-MEL-5 melanoma 43.1% | UACC-62 melanoma 68% | LOX IMVI melanoma 85% | SK-MEL-28 melanoma 82.8% | SK-MEL-2 melanoma 90.6% | EKVX NSCLC 89.8% | SN12C renal 95.7% | UO-31 renal 72.3% | ACHN renal 96% | CAKI-1 renal 81% | A498 renal 90% | CCRF-CEM leukemia 78.7% | MOLT-4 leukemia 112%

Fc1cccc(F)c1C#Cc1ccc2cccnc2c1
inactive: HCT-15 colon 74.9% | SNB-75 CNS 97.8% | SNB-19 CNS 91.3% | U251 CNS 80.6% | PC-3 prostate 86.1% | SK-MEL-5 melanoma 71.9% | UACC-62 melanoma 71.3% | LOX IMVI melanoma 86.9% | SK-MEL-28 melanoma 106% | SK-MEL-2 melanoma 84.4% | EKVX NSCLC 68.6% | SN12C renal 88.3% | UO-31 renal 53.5% | TK-10 renal 88.4% | ACHN renal 88.5% | A498 renal 99.7% | CCRF-CEM leukemia 83.7% | MOLT-4 leukemia 71.6%

O=C(CSc1nnc(-c2cc3c([nH]c4ccccc43)c(-c3cccc(O)c3)n2)n1-c1ccccc1)c1ccccc1
inactive: HCT-15 colon 46.3% | SNB-75 CNS 45.8% | SNB-19 CNS 84.2% | U251 CNS 32.9% | PC-3 prostate 40.2% | SK-MEL-5 melanoma 33.2% | UACC-62 melanoma 69.8% | LOX IMVI melanoma 11.2% | SK-MEL-28 melanoma 71.5% | SK-MEL-2 melanoma 65.7% | SN12C renal 67.7% | UO-31 renal 63.4% | ACHN renal 40.3% | CAKI-1 renal 45.5% | A498 renal 67% | CCRF-CEM leukemia 30.9% | MOLT-4 leukemia 41.7%

COc1ccccc1N1CCN(CC(O)COc2c(Br)c(Br)c(Br)c3c2OC(C)(C)C3)CC1 (centres undefined)
active: SK-MEL-5 melanoma 7.43% | CCRF-CEM leukemia -54.6% | MOLT-4 leukemia -36.7%
inactive: HCT-15 colon 24.6% | SNB-75 CNS 71% | SNB-19 CNS 60.8% | U251 CNS 52.7% | PC-3 prostate 18.9% | UACC-62 melanoma 56.6% | LOX IMVI melanoma 18.5% | SK-MEL-28 melanoma 90.4% | SK-MEL-2 melanoma 60.5% | EKVX NSCLC 117% | SN12C renal 65.8% | UO-31 renal 13.2% | TK-10 renal 40.5% | ACHN renal 56.1% | A498 renal 55.9%

COc1ccc(-c2nnc(SCC(=O)Nc3ccc(C(=O)/C=C/c4ccc(OC)c(OC)c4)cc3)o2)cc1
inactive: HCT-15 colon 74.8% | SNB-75 CNS 87.5% | SNB-19 CNS 89.6% | U251 CNS 66.9% | PC-3 prostate 79.8% | SK-MEL-5 melanoma 75.9% | UACC-62 melanoma 82.9% | LOX IMVI melanoma 77.1% | SK-MEL-28 melanoma 99.5% | SK-MEL-2 melanoma 94.1% | EKVX NSCLC 90% | SN12C renal 92.3% | TK-10 renal 95.9% | A498 renal 103% | CCRF-CEM leukemia 77.7% | MOLT-4 leukemia 68.1%

Cc1nccc2c3ccc(OCc4cn(-c5ccc(Br)cc5)nn4)cc3n(CCCc3ccccc3)c12
inactive: HCT-15 colon 60.5% | SNB-75 CNS 26.7% | SNB-19 CNS 56.1% | PC-3 prostate 14.1% | SK-MEL-5 melanoma 30.4% | SK-MEL-2 melanoma 107% | EKVX NSCLC 68.9% | SN12C renal 66.9% | TK-10 renal 34.1% | A498 renal 110% | CCRF-CEM leukemia 15% | MOLT-4 leukemia 41.2%
active: U251 CNS -61% | UACC-62 melanoma 6.16% | LOX IMVI melanoma -39.6% | SK-MEL-28 melanoma -67.6% | UO-31 renal -73.5%

CC(=S)Nc1ccccc1
inactive: HCT-15 colon 99.4% | SNB-75 CNS 87.3% | SNB-19 CNS 97.8% | U251 CNS 96.2% | PC-3 prostate 84.9% | SK-MEL-5 melanoma 98% | UACC-62 melanoma 96.8% | LOX IMVI melanoma 91.2% | SK-MEL-28 melanoma 112% | SK-MEL-2 melanoma 97.3% | EKVX NSCLC 87.3% | SN12C renal 92.9% | UO-31 renal 81.5% | ACHN renal 97.4% | A498 renal 103% | CCRF-CEM leukemia 102% | MOLT-4 leukemia 103%

CC(=O)Cc1cccnc1
inactive: HCT-15 colon 107% | SNB-75 CNS 104% | SNB-19 CNS 98.8% | U251 CNS 98.6% | PC-3 prostate 94.3% | SK-MEL-5 melanoma 101% | UACC-62 melanoma 95.6% | LOX IMVI melanoma 99.9% | SK-MEL-2 melanoma 116% | EKVX NSCLC 105% | SN12C renal 98.9% | UO-31 renal 89.8% | TK-10 renal 95.5% | A498 renal 85.4% | CCRF-CEM leukemia 88.5% | MOLT-4 leukemia 93.7%

CCc1ccc(C2=C/C(=C/c3ccc(Cl)cc3)C(=O)N2CCc2ccc(S(N)(=O)=O)cc2)cc1
inactive: HCT-15 colon 17.7% | SNB-75 CNS 52.5% | SNB-19 CNS 54.6% | PC-3 prostate 11.5% | SK-MEL-5 melanoma 41.4% | UACC-62 melanoma 31.2% | LOX IMVI melanoma 24.3% | EKVX NSCLC 29.7% | SN12C renal 29% | UO-31 renal 16.5% | ACHN renal 14.9% | A498 renal 33.1% | CCRF-CEM leukemia 15%
active: SK-MEL-2 melanoma -12.5% | MOLT-4 leukemia -1.62%

Nn1c(CN2CCN(c3cc4c(cc3F)c(=O)c(C(=O)O)cn4C3CC3)CC2)n[nH]c1=S
inactive: HCT-15 colon 106% | SNB-75 CNS 86.4% | SNB-19 CNS 99.6% | U251 CNS 112% | PC-3 prostate 105% | SK-MEL-5 melanoma 97.5% | UACC-62 melanoma 93.9% | LOX IMVI melanoma 103% | SK-MEL-28 melanoma 109% | SK-MEL-2 melanoma 95.9% | EKVX NSCLC 102% | SN12C renal 95.7% | UO-31 renal 91.7% | TK-10 renal 93.8% | A498 renal 97.7% | CCRF-CEM leukemia 98.8% | MOLT-4 leukemia 103%

COc1cc(NC(=O)C#Cc2ccccc2)c(OC)cc1Cl
inactive: HCT-15 colon 20.6% | SNB-75 CNS 65.8% | SNB-19 CNS 40.7% | U251 CNS 39.5% | PC-3 prostate 38.1% | SK-MEL-5 melanoma 30.1% | UACC-62 melanoma 36.8% | LOX IMVI melanoma 17.2% | SK-MEL-28 melanoma 84.2% | SK-MEL-2 melanoma 60.4% | EKVX NSCLC 62.7% | SN12C renal 26.4% | UO-31 renal 40.4% | TK-10 renal 111% | A498 renal 100% | CCRF-CEM leukemia 11.1% | MOLT-4 leukemia 22.4%

c1ccc2nc(Cn3cc[n+](Cc4ccc5ccccc5n4)c3)ccc2c1
inactive: HCT-15 colon 102% | SNB-75 CNS 70.7% | SNB-19 CNS 47.7% | U251 CNS 44.2% | PC-3 prostate 42.6% | SK-MEL-5 melanoma 16.9% | UACC-62 melanoma 54.6% | LOX IMVI melanoma 75.4% | SK-MEL-28 melanoma 63.8% | SK-MEL-2 melanoma 55% | EKVX NSCLC 88.3% | SN12C renal 40.5% | UO-31 renal 88% | TK-10 renal 98.3% | ACHN renal 102% | A498 renal 90.7% | CCRF-CEM leukemia 80% | MOLT-4 leukemia 65.4%

CCN(CC)c1ccc(C2CC(c3cc(OC)c(OC)c(OC)c3)=NN2)cc1 (centres undefined)
active: HT29 colon -3.21% | SK-MEL-5 melanoma -26.4% | A498 renal -2.94% | MOLT-4 leukemia 7.4%
inactive: HCT-15 colon 36.1% | SNB-75 CNS 18.7% | SNB-19 CNS 14% | PC-3 prostate 26.3% | LOX IMVI melanoma 40.5% | SK-MEL-28 melanoma 64.8% | SK-MEL-2 melanoma 27.6% | EKVX NSCLC 27.6% | SN12C renal 47.2% | UO-31 renal 36.5% | ACHN renal 75.3%

O=C(CSc1nnc(-c2ccc(Cl)cc2)o1)Nc1ccc(C(=O)/C=C/c2ccccc2)cc1
inactive: HCT-15 colon 96.7% | SNB-75 CNS 90.4% | SNB-19 CNS 86.9% | U251 CNS 99.3% | PC-3 prostate 99.4% | SK-MEL-5 melanoma 98% | UACC-62 melanoma 85.6% | LOX IMVI melanoma 85.3% | SK-MEL-2 melanoma 92.9% | EKVX NSCLC 98% | SN12C renal 95.5% | UO-31 renal 80.1% | TK-10 renal 93.7% | A498 renal 95.7% | CCRF-CEM leukemia 86.1% | MOLT-4 leukemia 93.1%
